Among the data in ChEMBL document CHEMBL5308504, “Tm Shift (DSF) assay results for EUbOPEN Chemogenomics Library” (2023) are ΔTm values, retold here.

In test [1] the target is Bromodomain-containing protein 4 (Homo sapiens) (UniProt O60885). The conditions noted are these: Compound concentration 20.0 uM, Protein concentration 2.0 uM, Result type QC Liability.
For test [2], the target named is T1, Transcription intermediary factor 1-alpha (Homo sapiens) (UniProt O15164).
T1 sequence (whole entry): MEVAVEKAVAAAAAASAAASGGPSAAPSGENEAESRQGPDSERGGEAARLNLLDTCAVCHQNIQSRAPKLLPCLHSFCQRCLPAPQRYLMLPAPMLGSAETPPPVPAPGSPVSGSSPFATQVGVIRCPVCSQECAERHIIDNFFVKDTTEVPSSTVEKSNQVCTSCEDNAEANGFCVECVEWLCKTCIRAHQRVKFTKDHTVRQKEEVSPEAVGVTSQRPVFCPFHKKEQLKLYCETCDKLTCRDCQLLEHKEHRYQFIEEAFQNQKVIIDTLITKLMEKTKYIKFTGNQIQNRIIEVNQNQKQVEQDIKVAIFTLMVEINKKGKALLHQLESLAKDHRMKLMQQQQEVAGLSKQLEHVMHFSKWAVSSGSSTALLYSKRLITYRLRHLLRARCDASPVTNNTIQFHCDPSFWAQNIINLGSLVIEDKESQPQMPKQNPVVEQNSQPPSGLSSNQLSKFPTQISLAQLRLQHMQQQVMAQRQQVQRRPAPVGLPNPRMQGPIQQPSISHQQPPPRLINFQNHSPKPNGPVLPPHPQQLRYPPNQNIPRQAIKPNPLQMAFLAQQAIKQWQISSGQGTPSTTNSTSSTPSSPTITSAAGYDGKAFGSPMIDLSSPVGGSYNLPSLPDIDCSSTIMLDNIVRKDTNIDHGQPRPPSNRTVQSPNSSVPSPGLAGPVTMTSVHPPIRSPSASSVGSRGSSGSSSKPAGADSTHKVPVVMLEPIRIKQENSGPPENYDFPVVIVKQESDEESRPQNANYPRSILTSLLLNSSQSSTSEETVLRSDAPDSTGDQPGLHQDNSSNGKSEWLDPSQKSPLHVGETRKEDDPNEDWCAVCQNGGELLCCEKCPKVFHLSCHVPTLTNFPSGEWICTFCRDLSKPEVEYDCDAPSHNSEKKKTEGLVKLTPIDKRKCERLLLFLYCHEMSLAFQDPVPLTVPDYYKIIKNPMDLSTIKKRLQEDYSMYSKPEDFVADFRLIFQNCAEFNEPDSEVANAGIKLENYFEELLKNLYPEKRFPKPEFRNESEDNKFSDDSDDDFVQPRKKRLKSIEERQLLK
The note with it: Compound concentration 20.0 uM, Protein concentration 2.0 uM, Result type QC Liability.

With `Cc1cn([C@@H](C)CC#N)c(=O)c2cc(Cn3nc(C(F)F)cc3Cl)nn12`, the figures for the ΔTm in test [1] and in test [2] were -0.88 °C and -2.22 °C, respectively.

On to `CCS(=O)(=O)Nc1cccc(Oc2cc(F)cc(Nc3ccc(I)cc3F)c2NS(=O)(=O)C2CC2)c1`, for which the thermal shift (ΔTm) is -2.86 °C in test [1] and 3.45 °C in test [2].

For `COc1cc(C(N)=O)ccc1Nc1ncc2c(n1)N(CCC(C)C)[C@H](C)C(=O)N2C`, the values for the ΔTm in test [1] and in test [2] were 6.98 °C and -0.48 °C, respectively.

In the case of `CC(=O)Nc1nc(CN2CCC[C@H](Cc3cc(C)nc(C)c3)C2)cs1`, the ΔTm in test [1] is 0.35 °C; in test [2], -1.42 °C.

For `CC(C)Oc1ccc(Cc2ccc(NC3=NCCN3)cc2)cc1`, the ΔTm in test [1] was -1.86 °C; in test [2], -0.24 °C.

Take `C1=Cc2ccccc2C(=C2CCN(CCCCc3nnn[nH]3)CC2)c2ccccc21`: the ΔTm in test [1] was -12.7 °C; in test [2], -0.3 °C.

For `CC[C@H](NC(=O)[C@H](C)NC)C(=O)N1C[C@@H](O)C[C@H]1Cc1c(-c2[nH]c3cc(F)ccc3c2C[C@@H]2C[C@H](O)CN2C(=O)[C@H](CC)NC(=O)[C@H](C)NC)[nH]c2cc(F)ccc12`, the values for the ΔTm in test [1] and in test [2] were -3.47 °C and -3.97 °C, respectively.

Turning to `Cc1cn([C@H](C)CC#N)c(=O)c2cc(Cn3nc(C(F)F)cc3Cl)nn12`, the ΔTm was -1.08 °C in test [1] and -1.23 °C in test [2].

Regarding `N=C(N)NCCC[C@H](NC(=O)CC1(CC(=O)N2CCN(C(c3ccccc3)c3ccccc3)CC2)CCCC1)C(=O)NCc1ccccc1`, the ΔTm is -0.62 °C in test [1] and -1.18 °C in test [2].

`NCc1ccc(OCCCc2sc(-c3ccc4c(c3)/C(=N/Nc3nc5ccccc5s3)CCC4)nc2C(=O)O)cc1`: the shift in melting temperature (ΔTm) in test [1] was -11 °C; in test [2] it was -0.58 °C.

Regarding `CNc1[nH]c(Nc2ccc(C(=O)N3CCOCC3)cc2OC)nc2ncc(Cl)c1-2`, the thermal shift (ΔTm) was -0.77 °C in test [1] and -2.36 °C in test [2].

Take `Cc1cc(CN(CC(=O)Nc2ccc(Cl)cc2Cl)C2CCCCC2)ccc1OCC(=O)O`: the ΔTm is -1.17 °C in test [1] and -0.29 °C in test [2].

Turning to `CCN1CCN(Cc2ccc(C(=O)Nc3ccc(C)c(Oc4ccc5c(c4)CC(=O)N5)c3)cc2C(F)(F)F)CC1`, the ΔTm was -2.44 °C in test [1] and -3.11 °C in test [2].

`Cc1ncc(C(=O)Nc2cc(C(C)(C)C)on2)cc1-n1cc(-c2cnn(C)c2C)nn1`: the ΔTm in test [1] is -3.35 °C; in test [2] it was -3.56 °C.

On to `O=C(O)CCC/C=C\C[C@@H]1[C@@H](/C=C/[C@@H](O)COc2cccc(C(F)(F)F)c2)[C@H](O)C[C@@H]1O`, for which the ΔTm in test [1] is -0.49 °C; in test [2], -0.79 °C.

For the molecule `COc1cc(-c2cn(C)c(=O)c3cnccc23)cc(OC)c1CN(C)C`, the results for the ΔTm in test [1] and in test [2] were -0.83 °C and 0.37 °C, respectively.

Consider `Cc1nccc(COC(=O)N2C[C@@H]3[C@@H](CNC(=O)c4ccc5[nH]nnc5c4)[C@@H]3C2)n1`, for which the ΔTm in test [1] is -4.78 °C; in test [2], 0.34 °C.

On to `O=C(Nc1ccc(Cl)c(-c2ccccn2)c1)c1cccc(COc2ccc(Br)cc2CNCCO)c1`, for which the ΔTm was -1.21 °C in test [1] and -0.08 °C in test [2].

As to `O=C(O)CCCc1cc2cc(Cl)ccc2n1S(=O)(=O)c1ccc2ncsc2c1`, the ΔTm is -3.71 °C in test [1] and -1.33 °C in test [2].

Take `O=C(Nc1cccc(C(F)(F)F)c1)c1cccc(-n2cc(-c3ccco3)nn2)c1`: the ΔTm in test [1] is -12.8 °C; in test [2] it was -0.66 °C.

In the case of `Cc1cc2nc(N3CCC(C(=O)NC4CCCC4)CC3)n(C(C)C)c2cc1C`, the ΔTm in test [1] was -0.57 °C; in test [2], -0.87 °C.

For `N#Cc1ccc(COc2ccc(Br)cc2CNCCO)cn1`, the ΔTm in test [1] is -0.82 °C; in test [2] it was -0.53 °C.

As to `COc1cc2ncnc(Nc3cccc(O)c3)c2cc1OC`, the ΔTm is 0.18 °C in test [1] and -0.88 °C in test [2].

On to `Clc1ccccc1C(c1ccccc1)(c1ccccc1)n1ccnc1`, for which the ΔTm was -5.6 °C in test [1] and -5.38 °C in test [2].

For `CC(C)S(=O)(=O)c1ccccc1Nc1nc(N[C@@H]2CCCN(CCCCCCCNC(=O)COc3cccc4c3C(=O)N(C3CCC(=O)N(C)C3=O)C4=O)C2)ncc1Cl` (some centres not stated), the ΔTm is -2.43 °C in test [1] and -1.22 °C in test [2].

As to `O=C(Nc1ccc(OC(F)(F)Cl)cc1)c1cnc(N2CC[C@@H](O)C2)c(-c2cc[nH]n2)c1`, the ΔTm in test [1] is 0 °C; in test [2] it was -3.05 °C.

With `C/C=C1\C(=O)CC2C3CCC4=CC(=O)CC[C@]4(C)C3CC[C@]12C` (some centres not stated), the ΔTm is -2.62 °C in test [1] and -2.32 °C in test [2].

For the molecule `COC[C@@H](C)N[C@H]1CC[C@H](Nc2cc(-c3cccc(NCC4(C#N)CCOCC4)n3)c(Cl)cn2)CC1`, the ΔTm was -0.6 °C in test [1] and -3.05 °C in test [2].

Take `c1ccc2c(c1)SCc1c-2[nH]c2ccccc12`: the thermal shift (ΔTm) in test [1] is -15.3 °C; in test [2], -7.68 °C.

On to `COc1ccc(CC[C@@H](OC(=O)[C@H]2CCCCN2C(=O)[C@@H](c2cc(OC)c(OC)c(OC)c2)C2CCCCC2)c2cccc(OCCN3CCOCC3)c2)cc1OC`, for which the ΔTm in test [1] was -4.83 °C; in test [2], -1.63 °C.

Turning to `CN(C)C/C=C/C(=O)Nc1cccc(S(=O)(=O)N2CCC(NC(=O)c3n[nH]cc3NC(=O)c3c(Cl)cc(Cl)cc3Cl)CC2)c1`, the results for the ΔTm in test [1] and in test [2] were -1.08 °C and 0.7 °C, respectively.

Take `COc1cc(-c2nn([C@H]3CC[C@H](N4CCN(C(C)=O)CC4)CC3)c3ncnc(N)c23)ccc1NC(=O)c1cc2ccccc2n1C`: the ΔTm was 0.13 °C in test [1] and -0.55 °C in test [2].

For the molecule `CNC(=O)c1cccc(-c2ccc3c(N4CCOC[C@@H]4C)nc(N4CCOC[C@@H]4C)nc3n2)c1`, the ΔTm in test [1] was -1.42 °C; in test [2] it was -1.47 °C.

As for `CC(C(=O)Nc1cc(C#N)ccc1CCCC(=O)O)c1ccc(F)c2ccccc12` (configuration not stated), the shift in melting temperature (ΔTm) in test [1] is -0.24 °C; in test [2], -1.35 °C.

Regarding `O=C(Nc1cccc(Nc2nccc(Nc3cccc(C(F)(F)F)c3)n2)c1)C1CC1`, the values for the ΔTm in test [1] and in test [2] were 1.77 °C and 1.03 °C, respectively.

Consider `CC(=O)O[C@H]1C(=O)[C@@]2(C)[C@H]([C@H](OC(=O)c3ccccc3)[C@]3(O)C[C@H](OC(=O)[C@H](O)[C@@H](NC(=O)c4ccccc4)c4ccccc4)C(C)=C1C3(C)C)[C@]1(OC(C)=O)CO[C@@H]1C[C@@H]2O`, for which the figures for the ΔTm in test [1] and in test [2] were -0.05 °C and -0.24 °C, respectively.
